# Laboratory results: PubChem BioAssay AID743126 (The Scripps Research Institute Molecular Screening Center, 2013)
# About 2,100 (0.57%) of roughly 370,000 compounds were called active. The sample as a whole holds a higher share of actives than the screen did. Values without a mark were called inactive.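 Rule for the calls: active = inhibition above mean plus 3 SD of compounds lying within the high and low control bounds (cut at about 19% in these data); inactive = the rest.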
# Molecular target: Group 3 secretory phospholipase A2 (Homo sapiens) (UniProt Q9NZ20)
# Sequence (Q9NZ20 whole entry, looked up): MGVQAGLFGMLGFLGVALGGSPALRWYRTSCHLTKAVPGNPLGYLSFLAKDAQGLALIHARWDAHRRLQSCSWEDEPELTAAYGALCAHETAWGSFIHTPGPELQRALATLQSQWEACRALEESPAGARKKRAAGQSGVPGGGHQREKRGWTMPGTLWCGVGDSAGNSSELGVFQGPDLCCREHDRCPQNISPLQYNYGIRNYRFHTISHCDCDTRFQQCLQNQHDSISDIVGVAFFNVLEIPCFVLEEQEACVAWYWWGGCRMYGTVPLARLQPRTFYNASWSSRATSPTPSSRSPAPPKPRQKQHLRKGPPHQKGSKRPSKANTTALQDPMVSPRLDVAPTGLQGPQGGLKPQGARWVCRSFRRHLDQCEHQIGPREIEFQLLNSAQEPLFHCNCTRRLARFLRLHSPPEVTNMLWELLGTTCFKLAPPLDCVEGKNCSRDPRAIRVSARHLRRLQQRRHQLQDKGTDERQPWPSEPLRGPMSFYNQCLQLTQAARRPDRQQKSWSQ
# Experiment: HGIII-sPLA2 enzyme inhibition – biochemical, QFRET, BODIPY PC-A2 liposome substrate, primary screen (AID 743126);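 note: 0% = median of test compound wells and 100% = no enzyme DMSO wells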
# Conditions: QFRET BODIPY PC-A2 liposome hydrolysis, fluorescence; at 12.2 µM; stronger effect = higher value
row,SMILES,inhibition
1,CC(NCc1ccco1)C(=O)N1CCCCC1 (configuration not stated),3.8%
2,O=S(=O)(NC(=S)Nc1ccccc1)c1ccc(F)cc1,-1.06%
3,Cc1cc(NCCc2c[nH]c3ccccc23)ccc1Oc1cccnc1,24.1% (active)
4,COc1cccc(CNCCc2c[nH]c3ccccc23)c1OCc1ccccc1F,-6.09%
5,CCCCCCN1CCS(=O)(=O)N(Cc2ccc(C(F)(F)F)cc2)C(C(=O)OC)C1 (configuration not stated),5.31%
6,CN[C@H]1C[C@H]2c3cc(N4CCOCC4)ccc3CCN2C[C@H]1[C@H](C)O,7.01%
7,O=C(CSc1ccccc1F)NC1CCS(=O)(=O)C1 (configuration not stated),1.4%
8,O=C1C(=O)N(Cc2ccc(-c3ccsc3)cc2)c2ccc(OC(F)(F)F)cc21,26% (active)
9,CCOC(=O)N1CCN(C(=O)C[C@H]2C[C@@]3(C(=O)OC)C(=C[C@H](C(C)(C)C)O[C@@H]3C)N(Cc3ccc(Cl)cc3Cl)C2=O)CC1,-6.16%
10,CC(C)c1ccc(Nc2nnc(SCC(=O)c3nnc(-c4ccccc4)o3)s2)cc1,22.6% (active)
11,S=c1[nH]nc(-c2ccco2)n1/N=C/c1ccccc1,19.3% (active)
12,CC(C)CNC(=O)OCc1cn(Cc2ccc(F)cc2)nn1,1.52%
13,Cc1[nH]c(N)nc(=S)c1CCCNc1ccccc1,23.8% (active)
14,O=S1(=O)c2ccc(N3CCN(Cc4ccccc4F)CC3)cc2Oc2ccccc2CN1Cc1cn(Cc2ccc(Cl)cc2)nn1,-0.32%
15,COc1ccc(C(=O)NN2C(=O)C3C(c4ccccc4)C=CC(c4ccccc4)C3C2=O)cc1 (configuration not stated),-36.3%
16,O=C(CNC(=O)c1ccccc1)OC(C(=O)Nc1cc([N+](=O)[O-])ccc1F)c1ccccc1 (configuration not stated),10.8%
17,COc1cccc(CNC(=O)C2CCCN(c3nc4ccccc4o3)C2)c1OC (configuration not stated),10.2%
18,CCCCNC(=O)c1ccc(-n2c(=S)[nH]c3ccccc3c2=O)cc1,4.64%
19,COc1cccc(CNC(=O)C2CCN(S(=O)(=O)c3cccc4cccnc34)CC2)c1,-1%
20,C=CCn1c(SCC(=O)NC)nnc1C12CC3CC(CC(C3)C1)C2,0.19%
21,CCC(=O)Nc1ccc2c(c1)C(=O)N(C)[C@H]1CC[C@H](CC(=O)NCCOC)O[C@@H]1CO2,-9.58%
22,N#CCC[C@H]1CC[C@]2(CCCN(Cc3ccc(Cl)cc3)C2)O1,5.78%
23,CC(=O)OCCN1CCCC12CCC(c1ccccc1)CC2 (configuration not stated),11.1%
24,C=CCn1c(SCC(N)=O)nnc1-c1ccccc1OC,6.66%
25,O=C(Nc1ccc(CSc2ccccc2)cc1)c1ccc(CN2CCOCC2)cc1,-16.7%
26,C/C(=N\NC(=S)Nc1ccc(C)cc1)c1cc2ccccc2o1,23.9% (active)
27,COc1ccc([C@H]2OC(=O)C[C@H]2C(=O)N2CCN(c3ccccc3F)CC2)cc1OC,-0.35%
